“And” between values parts separate entries of the source, which are not always exact repeats. Equal entries are not always repeated. For some assays here: Entries with a potency or affinity are not part of this list. The source made the active and inactive calls. Unless noted, the rule behind the calls is not given here.
What was measured:
[1] = Cy5 fluorescence interference with SSB-bound oligo, artefact control for HCV NS3 helicase inhibitor project, biochemical, NIH Clinical Collection, E. coli SSB (AID 743268)
[2] = test system: Hepatitis C virus NS3 helicase; assay: HCV NS3 helicase inhibitors, primary screen, biochemical, fluorescence polarization, NIH Clinical Collection (AID 743270); conditions: NS3 helicase binding to Cy5-dT15 DNA, stronger effect = higher value, concentration not given here
[3] = biological target: Single-stranded DNA-binding protein (Escherichia coli (strain K12)) (UniProt P0AGE0); assay: E. coli SSB displacement from DNA, counter-screen for HCV NS3 helicase inhibitor project, biochemical, fluorescence polarization, NIH Clinical Collection (AID 743271; in the data active = inhibition above about 28%); conditions: stronger effect = higher value, concentration not given here
[4] = fluorescence interference in NS3h assay format, artefact control for HCV NS3 helicase inhibitor project, biochemical, NIH Clinical Collection (AID 743272); conditions: fluorescence interference counterscreen, stronger effect = lower value;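 note: HCV NS3 helicase with a Cy5 labelled single stranded DNA probe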
[5] = modulation of C. elegans fzo-1 (AID 1259413);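 note: fzo-1 mutant C. elegans worms in liquid wells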; conditions: C. elegans fzo-1 modulator screen, mean read-out; stronger effect = higher value
[6] = biological target: NAD(+) hydrolase SARM1 (Homo sapiens) (UniProt Q6SZW1); assay: SARM1 TIR NADase inhibitors, cell lysate, NAD-Glo luminescence (AID 1508614;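 active = compound whose remaining NAD level is above about 45 nM, limit read from the data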;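 note: higher remaining NAD means stronger inhibition of SARM1 NADase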); conditions: SAM-TIR HEK293T lysate NADase, at 1 µM, stronger effect = higher value
Sequence of NAD(+) hydrolase SARM1 (Homo sapiens) (Q6SZW1 whole entry, looked up, the tested form may be a part): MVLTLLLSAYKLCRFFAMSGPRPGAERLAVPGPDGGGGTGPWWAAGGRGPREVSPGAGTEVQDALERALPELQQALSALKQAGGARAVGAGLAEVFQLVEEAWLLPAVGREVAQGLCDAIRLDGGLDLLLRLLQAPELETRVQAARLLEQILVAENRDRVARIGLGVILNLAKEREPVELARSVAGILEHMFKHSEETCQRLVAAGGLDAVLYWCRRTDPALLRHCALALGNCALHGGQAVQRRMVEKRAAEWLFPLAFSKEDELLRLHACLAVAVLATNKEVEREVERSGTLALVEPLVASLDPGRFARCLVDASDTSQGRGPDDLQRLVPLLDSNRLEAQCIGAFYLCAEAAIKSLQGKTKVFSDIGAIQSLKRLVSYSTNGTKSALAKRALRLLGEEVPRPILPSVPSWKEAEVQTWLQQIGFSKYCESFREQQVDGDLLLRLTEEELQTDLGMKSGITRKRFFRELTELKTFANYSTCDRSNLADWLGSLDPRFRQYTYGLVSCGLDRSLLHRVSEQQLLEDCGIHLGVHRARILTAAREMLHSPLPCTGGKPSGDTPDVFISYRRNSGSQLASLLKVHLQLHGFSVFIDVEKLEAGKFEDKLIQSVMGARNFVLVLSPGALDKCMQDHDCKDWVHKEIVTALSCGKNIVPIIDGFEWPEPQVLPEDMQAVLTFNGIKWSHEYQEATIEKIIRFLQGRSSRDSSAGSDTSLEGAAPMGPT

[7] = biological target: Mitogen-activated protein kinase 7 (Homo sapiens) (UniProt Q13164); assay: ERK5 transactivation activators in reporter cells, primary screen, cell-based, HTS (AID 1508626;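 active = luciferase signal above three times the same-plate solvent-only control wells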;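 note: luciferase driven by Gal4-ERK5 fusion binding five Gal4 sites before minimal TATA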); conditions: HeLa Gal4-ERK5 transactivation, 18 h, at 5 µM, stronger effect = higher value
Sequence of Mitogen-activated protein kinase 7 (Homo sapiens) (Q13164 whole entry, looked up, the tested form may be a part): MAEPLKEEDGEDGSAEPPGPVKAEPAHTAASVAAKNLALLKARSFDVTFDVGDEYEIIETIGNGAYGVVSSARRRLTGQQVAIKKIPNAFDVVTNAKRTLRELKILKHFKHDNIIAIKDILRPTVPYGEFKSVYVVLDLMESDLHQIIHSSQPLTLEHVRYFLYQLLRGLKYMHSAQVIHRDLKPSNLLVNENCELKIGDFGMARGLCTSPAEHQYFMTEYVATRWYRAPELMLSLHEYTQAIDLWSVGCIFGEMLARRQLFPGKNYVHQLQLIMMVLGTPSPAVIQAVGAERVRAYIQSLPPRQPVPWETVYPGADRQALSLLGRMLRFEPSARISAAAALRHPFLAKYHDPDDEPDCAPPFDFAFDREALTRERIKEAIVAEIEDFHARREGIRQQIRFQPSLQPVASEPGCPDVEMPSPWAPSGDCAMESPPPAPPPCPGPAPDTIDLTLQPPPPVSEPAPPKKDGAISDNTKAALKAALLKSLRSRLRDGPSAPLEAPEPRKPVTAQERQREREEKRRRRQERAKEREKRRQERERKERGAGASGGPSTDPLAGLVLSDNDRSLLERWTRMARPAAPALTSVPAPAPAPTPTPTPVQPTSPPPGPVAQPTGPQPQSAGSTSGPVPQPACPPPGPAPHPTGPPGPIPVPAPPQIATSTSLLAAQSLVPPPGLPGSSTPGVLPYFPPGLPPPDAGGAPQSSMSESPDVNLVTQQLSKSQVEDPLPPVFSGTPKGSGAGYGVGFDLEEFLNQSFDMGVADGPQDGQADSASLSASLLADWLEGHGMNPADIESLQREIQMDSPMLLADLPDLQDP

[8] = viability rescue of complex I mutant cybrids, primary screen, cell-based, galactose medium, ATP luminescence (AID 1645843;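 active = z-score of at least 1.8 in each of two replicates, scored against plate mean and spread of sample wells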;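 note: positive z means more ATP and so rescue of galactose-driven cybrid death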); conditions: complex I mutant cybrid cells, 72 h, stronger effect = higher value
R275C/beta2Delta = assay: modulators of BK channel variants, profiling panel, selectivity assay, cell-based, U2OS BacMam, thallium flux, beta subunits (AID 1259406;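 active = thallium flux through the channel raised or lowered by more than 3 SD from vehicle-only wells, actives on both sides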;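 note: initial slope of Thallos dye fluorescence rise after thallium is added; log ratio against the mean of 0.3% DMSO vehicle wells on the same plate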); conditions: at 30 µM
R275C/beta4 = assay: as above; conditions: at 30 µM
R275C/Slo1WT/beta2 = assay: as above; conditions: at 30 µM
[9] = polyglutamine-triggered caspase-3 activation inhibitors, cell-based (AID 1583); conditions: polyglutamine-induced caspase-3 activation, cell assay; stronger effect = higher value;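 tested at 10 µM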
[10] = suppressors of polyQ aggregation in yeast, 75Q-TubU reporter (AID 1593); conditions: Yeast 75Q polyglutamine aggregation reporter
[11] = rescue of polyQ-huntingtin neuronal dysfunction in worms, whole organism, C. elegans mechanosensory neurons, N-terminal huntingtin (AID 1599); conditions: touch response, stronger effect = higher value
[12] = inhibitors of mitochondrial cytochrome c release, biochemical, purified mitochondria (AID 1603); conditions: stronger effect = lower value;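 note: mouse liver mitochondria challenged with calcium chloride; signal normalized to the plate average as 100%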
[13] = inhibitors of polyQ protein aggregation (AID 1604); conditions: polyglutamine-induced protein aggregation inhibition assay; stronger effect = higher value; tested at 2.5 µM
[14] = enhancers of glutamate uptake in motor neurons, MN-1 cell line (AID 1612); conditions: MN-1 motor neuron cells, stronger effect = higher value;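 note: tested at 1 µM final; 0% = mean of DMSO vehicle wells on each plate; positive means more glutamate uptake than control and negative means less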
[15] = suppressors of polyglutamine aggregation in yeast, 75Q-TubH (AID 1616); conditions: S. cerevisiae 75Q-TubH polyglutamine aggregation suppression; stronger effect = higher value
[16] = hESC survival regulators, cell-based (AID 493140); conditions: human embryonic stem cell survival screen; stronger effect = higher value;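 note: cells exposed to compounds for four days before counting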

SMILES	fluorescence ratio [1]	inhibition [2]	inhibition [3]	fluorescence ratio [4]	mean signal [5]	remaining NAD [6]	luciferase signal [7]	z-score [8]	log fold change Tl+ flux (R275C/beta2Delta)	log fold change Tl+ flux (R275C/beta4)	log fold change Tl+ flux (R275C/Slo1WT/beta2)	inhibition [9]	score [10]	rescue above control [11]	cytochrome c release ratio [12]	inhibition of aggregation [13]	glutamate uptake change [14]	aggregation suppression score [15]	survival [16]
CCCc1nc2c(C)cc(-c3nc4ccccc4n3C)cc2n1Cc1ccc(-c2ccccc2C(=O)O)cc1	1.02 (inactive)	17% (active)	16.8% (inactive)	1.04 (inactive)	236 (inactive)	10 nM (inactive)	96 AU (inactive)	1.57 (inactive) and -0.14 (inactive)	-0.00129 (inactive)	0.033 (inactive)	0.0168 (inactive)	–	–	–	–	–	–	–	–
CC(C[N+](C)(C)C)OC(N)=O (configuration not stated)	1.06 (inactive)	-3.18% (inactive)	-1.24% (inactive)	1.01 (inactive)	276 (inactive)	10 nM (inactive)	56 AU (inactive)	-0.115 (inactive) and 0.415 (inactive) and 0.59 (inactive)	0.00284 (inactive)	0.043 (inactive)	0.0355 (inactive)	18.5%	1.26	20.6	0.92	-22.2%	-0.67%	1.26	18.5 (inactive)
O=C(O)c1cccnc1	1.05 (inactive)	–	–	0.99 (inactive)	255 (inactive)	10 nM (inactive)	44 AU (inactive)	0.63 (inactive)	0.0288 (inactive)	0.0274 (inactive)	-0.00368 (inactive)	1.52%	1.31	2.74	0.86	67.8%	-8.8%	1.88	4 (inactive)
CC1=NS(=O)(=O)c2cc(Cl)ccc2N1	1 (inactive)	5.94% (inactive)	4.52% (inactive)	0.99 (inactive)	242 (inactive)	10 nM (inactive)	68 AU (inactive)	–	0.00734 (inactive)	0.0187 (inactive)	0.0541 (inactive)	–	–	–	–	–	–	–	11.5 (inactive)
CC(COc1ccccc1)N(CCCl)Cc1ccccc1 (configuration not stated)	1.06 (inactive)	-5% (inactive)	-0.48% (inactive)	0.95 (inactive)	239 (inactive)	10 nM (inactive)	68 AU (inactive)	-0.605 (inactive) and -1.23 (inactive)	-0.0434 (inactive)	0.0533 (inactive)	-0.0106 (inactive)	31.4%	0.5	11.3	4.04	33.3%	18.7%	0.789	5.08 (inactive)

From PubChem BioAssay
